Shown are actives, neighbours in structure and some others; about 7.6% of the full set was active somewhere.
HCV NS3h FP = hepatitis C NS3 helicase inhibition, primary screen; 16,000 compounds, 1.6% hits; inhibition, % at 100 µM; AID 687043; NS3h Cy5-dT15 DNA binding, fluorescence polarization;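 active means inhibition above the average over every tested compound plus 3 SD, cut at about 40% in these data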
Cy5 interf NS3h = counter-screen for HCV NS3 helicase inhibitors: fluorescence interference; Cy5-dT15 DNA with NS3h; actives lie on both sides; signal over control mean, under 1 quenches; fluorescence interference ratio at 100 µM; 16,000 compounds, 6% hits; AID 720488;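 active means compound fluorescence over control fluorescence at most 0.8, a quencher, or at least a set upper limit, an enhancer; inactive means ratio between 0.8 and the set upper limit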
An asterisk follows results filed as active.

SMILES	HCV NS3h FP	Cy5 interf NS3h
COCCOC(=O)c1c(C)oc2ccc(OCc3cccc(F)c3)cc12	9	0.93
N/C(=N/OC(=O)c1ccccc1F)c1ccc([N+](=O)[O-])cc1	-6	0.78*
COc1ccc(CCNC(=O)C(=O)Nc2cccc(Cl)c2Cl)cc1OC	-9	1
COc1ccc(/C(C)=N/N2CCN(Cc3ccc(Cl)cc3)CC2)cc1OC	19	0.68*
CCOc1ccc(CN2CCN(S(C)(=O)=O)CC2)cc1	-1	0.71*
O=C(CN(c1ccc(F)cc1)S(=O)(=O)c1ccccc1)NCCc1ccccc1	13	1.1
CN1C(=O)C(=Cc2cc([N+](=O)[O-])ccc2O)C(=O)N(C)C1=O	20	0.99
O=[N+]([O-])c1ccc2c(c1)S(=O)(=O)N=C2Nc1cccc(Cl)c1	-10	0.73*
Cc1ccc([N+](=O)[O-])cc1-c1ccc(/C=C2\C(=O)NC(=O)N(c3ccc(Cl)cc3)C2=O)o1	9	1.3*
COCCNC(=O)c1ccc(CN(c2ccccc2)S(C)(=O)=O)cc1	18	0.72*
O=C(CSc1nc2ccccc2o1)c1ccc2c(c1)Cc1ccccc1-2	1	0.64*
O=C(Nc1ccc(/C=C/C(=O)c2cccs2)cc1)c1ccc(Br)cc1	-4	1
O=C(Nc1ccncc1)Nc1ccccn1	5	1
CC(=O)NC1=NC(=O)/C(=C/c2cc(Cl)ccc2OCc2c(F)cccc2Cl)S1	5	0.77*
Cc1ccc(N2C(=O)C(Cl)=C(N3CCN(c4ccccc4)CC3)C2=O)c(C)c1	14	1.1
CC(C)CN1C(=O)/C(=C/c2cccc(Br)c2)SC1=S	11	0.96
CCC1=NN(C(=O)c2cccc(O)c2)C(O)(c2ccncc2)C1 (stereo not drawn)	-4	1
Cc1ccccc1NC(=O)c1ccc(OCC(C)C)cc1	12	0.76*
CCN(CC)c1ccc(/C=N/NC(N)=O)cc1	5	1.1
CCN(CC)c1ccc(NC(=O)c2ccc(Br)cc2)cc1	8	1
CCOc1ccccc1NC(=O)CN(c1ccc(C)cc1)S(=O)(=O)c1ccc(OC)c(OC)c1	15	0.97
COc1cc(/C=C/c2[nH]c(=O)[nH]c(=O)c2[N+](=O)[O-])cc(Br)c1OCc1ccccc1	13	1.1
N#C/C(=C\c1ccc(-c2ccccc2)o1)C(=O)Nc1ccc(F)cc1	22	1.1
COc1ccc(C(NC(=O)c2ccccc2)c2c(O)ccc3ccccc23)cc1 (stereo not drawn)	12	0.96
O=C(Nc1cccc(Cl)c1Cl)C1CN(S(=O)(=O)c2ccccc2)CCN1S(=O)(=O)c1ccccc1 (stereo not drawn)	8	0.99
SMILES	HCV NS3h FP	Cy5 interf NS3h
O=C(NCCN1CCOCC1)c1cnn2c1NC(c1ccco1)CC2C(F)(F)F (stereo not drawn)	0	1
COC(=O)c1ccccc1NC(=O)c1cc2nc(-c3ccccc3)cc(C)n2n1	14	0.73*
O=C(N/N=C\c1ccc(O)cc1)c1cc2ccccc2cc1O	-5	0.93
COc1cc(-c2cc(C(F)(F)F)n3ncc(C(=O)NCc4cccnc4)c3n2)cc(OC)c1OC	-1	1.1
CC(=O)Nc1cccc(Oc2ccc3c(c2)C(=O)N(c2ccc(C)c(Cl)c2)C3=O)c1	-13	0.88
COc1ccc(C2NC(c3ccc(OC)cc3)C(c3ccccc3)C(=O)C2c2ccccc2)cc1 (stereo not drawn)	18	0.72*
Cc1cc2c(cc1Br)NC(=O)C2=O	15	0.76*
CS(=O)(=O)N(CC(=O)N(Cc1ccccc1)Cc1ccccc1)c1ccc(Cl)cc1	25	0.68*
CCOC(=O)N(CCCC(=O)OC)CP(=O)(OCC)OCC	2	1
COc1ccc(NC(=O)Cc2ccc(Cl)cc2)cc1OC	8	1
C=CCc1cccc2cc(C(=O)NCCc3ccccc3)c(=O)oc12	18	0.91
CC1CCN(c2cccc3c2C(=O)c2ccccc2C3=O)CC1	8	1
CC1=C(C(=O)OC(C)C)C(c2ccc(C(C)C)cc2)NC(=O)N1 (stereo not drawn)	14	0.95
COc1cc([N+](=O)[O-])ccc1N=S(C)C	-7	0.93
COC(=O)C1=C(C)N=C2SCCC(=O)N2C1c1ccc(F)cc1 (stereo not drawn)	9	1
CCOC(=O)c1c(NC(=O)COc2c(C)cc(C)cc2C)sc(C(=O)Nc2ccccc2)c1C	3	0.96
CCOC(=O)c1c(-c2ccc(OC)cc2)csc1NC(=O)c1cccc([N+](=O)[O-])c1	12	0.75*
CCOc1ccc(N/C=C\C(=O)c2ccc3c(c2)OCO3)c([N+](=O)[O-])c1	29	1
CCCc1noc(-c2ccccc2Cl)n1	2	0.76*
COC(=O)c1ccc(C(=O)OC)c(NC(=O)c2c(Cl)cccc2Cl)c1	19	1.1
COC(=O)CNC(=O)c1cccc([N+](=O)[O-])c1	2	1.1
Cc1ccc(S(=O)(=O)NC(=O)NCC2CCCO2)cc1 (stereo not drawn)	3	1

Bioassay records from PubChem.
